The campaign covered roughly 410,000 compounds. About 2,000 (0.49%) were called active. Inconclusive results (about 8%) are left out. The call rests on the fitted dose curve; tested in HEK293 reporter line. The sample as a whole holds a higher share of actives than the screen did.
Experiment: qHTS Assay for Foot and Mouth Disease Virus Antivirals: Primary Screen against the MLPCN compound library; further: nearly all actives have a fitted effect of over 55% in size
Conditions: FMDV antiviral cell-based qHTS; series mostly up to 57.9 µM; activity, negative = inhibition: at the top concentration
Potency means the concentration at half of the fitted maximal effect.

SMILES	activity, negative = inhibition	Potency
Cc1nn2cc(-c3ncc(C(F)(F)F)cc3Cl)cnc2c1Br		8.91 µM (active)
COc1ccc(CN2CCNC(=O)C2CC(=O)NC2CCCC2)c(OC)c1 (configuration not stated)	-15.3% (inactive)	
CC(C)CNc1nc2c(c(=O)n(C)c(=O)n2C)n1Cc1cccc(Br)c1	-39.6% (inactive)	
CN(C)c1ccc(N=Nc2ccc3ncccc3c2)cc1		20 µM (active)
CCCCCc1nn2cc(-c3ccccc3)nc2s1		12.6 µM (active)
FC(F)(F)c1nnc(-c2ccccc2)nc1Oc1ccc(Cl)cc1Cl	-36.6% (inactive)	
CN(C)c1ccc(-c2nc3ccccc3c(=O)[nH]2)cc1		20 µM (active)
CC(=O)c1ccc(N2CCN(C(=O)CCCCn3c(=O)[nH]c4ccsc4c3=O)CC2)cc1	-34.1% (inactive)	
COc1ccccc1N/C=C/c1onc(C)c1[N+](=O)[O-]		12.6 µM (active)
CCc1cccc(C)c1Nc1c(-c2ccccc2)nc2sccn12	-32% (inactive)	
Cc1cc(NC(=O)c2ccc(S(=O)(=O)N3CCc4ccccc43)cc2)no1	-32.7% (inactive)	
COc1ccc(C(=O)c2cn(Cc3ccccc3)c3ccccc3c2=O)cc1OC	-30.9% (inactive)	
O=C(c1ccc2c(c1)N(Cc1ccccc1F)C(=O)c1ccccc1S2=O)N1CCN(c2ccccc2)CC1 (configuration not stated)	-37.1% (inactive)	
O=C(NCc1ccccn1)c1ccccc1OCc1ccc(Cl)cc1Cl	-31.9% (inactive)	
Fc1cccc(/C=N/Nc2ccc3ccccc3n2)c1		12.6 µM (active)
COc1ccc2c(c1OC)C(=O)N1c3ccccc3C(=O)N(c3ccccc3F)C21 (configuration not stated)	-36.1% (inactive)	
O=C(c1ccco1)N1CCN(c2ncnc3c2[nH]c2ccc(Br)cc23)CC1		31.6 µM (active)
COc1cc(NC(=O)c2noc3c2CCc2ccccc2-3)cc(OC)c1OC	-31.7% (inactive)	
COc1ccc(-c2ccc3c(c2)CN(C(=O)C(C)(C)C)Cc2cnnn2-3)cc1	-30.7% (inactive)	
COc1cccc(-c2cc(C(=O)NC3CC3)c3ccccc3n2)c1	-36.4% (inactive)	
Cc1cc2nc(-c3nnnn3Cc3ccccc3)c(=O)[nH]c2cc1C	-30.4% (inactive)	
CCN(CC)S(=O)(=O)c1cc(-c2nnc(Nc3ccc(OC)c(C(N)=O)c3)c3ccccc23)ccc1C	-31% (inactive)	
COc1ccccc1-c1noc(-c2ccc(N3CCN(c4ccccc4)CC3)c([N+](=O)[O-])c2)n1	-38.3% (inactive)	
Clc1cc(Br)ccc1OCCCNCc1ccccc1	-31.7% (inactive)	
CN1CCN(S(=O)(=O)c2cccc(C(=O)Nc3ccc(Br)cc3Br)c2)CC1	-42.5% (inactive)	
Cc1cccc(NC(=O)c2ccc3c(=O)n4c(nc3c2)CCCCC4)n1		12.6 µM (active)

SMILES	activity, negative = inhibition	Potency
CC(=O)c1sc(NC(=O)c2cc(-c3ccccc3)nn2-c2ccccc2)nc1C	-34.9% (inactive)	
O=C(Nc1ccc(F)cc1F)c1ccc2c(c1)[nH]c(=O)n2Cc1ccc(F)cc1	-32.6% (inactive)	
Cc1ccc(C(=O)COC(=O)c2cccc(NC(=O)c3ccc([N+](=O)[O-])cc3[N+](=O)[O-])c2)cc1		20 µM (active)
CC1CCC(C(C)C)C(OC(=O)Cn2c(-c3ccc(Br)cc3)[n+](C)c3ccccc32)C1 (configuration not stated)		15.8 µM (active)
Cc1oc(-c2ccc(Cl)cc2)nc1CN1CCCC(C(=O)NCc2cccnc2)C1 (configuration not stated)	-20.1% (inactive)	
CCOc1ccccc1N1CCN(CC(=O)Nc2ccccc2C(=O)NC2CC2)CC1	-36.1% (inactive)	
CCCCC(=O)N1CCN(c2nc3c(C)c(C)ccc3s2)CC1	-31.7% (inactive)	
COc1ccc(-c2noc(CN(C(=O)c3cccs3)C(C)C)n2)cc1	-31% (inactive)	
O=C(CSc1nc2ccccc2[nH]1)c1ccc(Cl)s1	38.3% (inactive)	
Cc1ccc(-n2ncc3c(N4CCCCC4)ncnc32)cc1	-57.3% (inactive)	
O=C(Nc1ccc(Cl)cc1)Nc1ccccc1C(=O)O		10 µM (active)
COCC(=O)N1CCC2(CC1)CCN(c1ccc(-c3ccccc3)cc1)CC2	-32.7% (inactive)	
CCN1C(=O)[C@H]2[C@@H](c3ccc(-c4ccc(Cl)c(Cl)c4)c(OC)c3)N[C@@](C)(C(=O)OC)[C@H]2C1=O	-42.9% (inactive)	
Cc1noc(C)c1CSc1nnc(-c2cc(Cl)ccc2Cl)n1N	-31.2% (inactive)	
CN(C)S(=O)(=O)N1CCC(Oc2cccc(C(=O)NCCC3=CCCCC3)c2)CC1	-46.3% (inactive)	
COc1ccc(/C=N/Nc2ccc(C(=O)O)cc2)cc1Br	-84.1% (inactive)	
Cc1ccc(-c2cc(-c3ccccc3)cc(-c3ccccc3)[n+]2-c2ccccc2C(=O)O)cc1	-33.8% (inactive)	
Cc1ccc(-c2ccnc3nc(Sc4ncc(C(F)(F)F)cc4Cl)nn23)cc1	-40.4% (inactive)	
COc1ccc(Br)cc1CNC(=O)CCc1nc(-c2ccc(C)cc2)no1	-32.7% (inactive)	
COc1ccc(NC(=O)CNC(=O)Cn2c(C)cc3ccccc3c2=O)cc1OC	-31.4% (inactive)	
CC(C)c1cccc(C(C)C)c1NC(=O)CNCC(O)c1ccccc1 (configuration not stated)	-30.4% (inactive)	
CCCC(=O)N1CCN(c2nc(CC(C)C)c3c(c2C#N)CCC3)CC1	-32% (inactive)	
Cc1ccc(-n2ncc3c(N4CCCCCC4)ncnc32)cc1	-98.4% (inactive)	
O=C1NC(=O)N(c2ccc3c(c2)OCO3)C(=O)/C1=C/c1ccsc1	-40.4% (inactive)	
Cc1cc(Br)cc(C)c1OCC(=O)NNC(=O)c1cccs1	-38.5% (inactive)	
CCc1ccc2oc(-c3cc(N)ccc3Cl)nc2c1		17.8 µM (active)
